The nature of test [1]: NCI Yeast Anticancer Drug Screen. Data for the rad50 strain (AID 155).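 Note: 0% = growth of vehicle-only cultures of the same strain.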 As to conditions: S. cerevisiae rad50 strain growth inhibition, active compounds read high. The gist of the method: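 Vehicle-treated cultures provide the reference for the growth inhibition reported for compound-exposed, repair-deficient yeast.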
The nature of test [2]: NCI Yeast Anticancer Drug Screen. Data for the mec2-1 strain (AID 157). To be noted: S. cerevisiae mec2-1 strain, active compounds read high. Put shortly:
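Readout is yeast growth inhibition, normalised to vehicle-treated controls, in the mec2-1 strain exposed to compound.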

Test [3] can be described thus: NCI Yeast Anticancer Drug Screen. Data for the sgs1 mgt1 strain (AID 161).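 Note: 0% = growth of cultures given vehicle only.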 To be noted: S. cerevisiae sgs1 mgt1 strain, active compounds read high. The gist of the method: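 This yeast growth screen uses a strain with defined DNA-repair lesions; compound-treated growth is compared with vehicle-treated growth.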
Test [4] is described as follows: NCI Yeast Anticancer Drug Screen. Data for the cln2 rad14 strain (AID 165).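 Note: 0% = growth equal to vehicle treated cultures.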 To be noted: S. cerevisiae cln2 rad14 strain, active compounds read high. Put shortly: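 Relative to vehicle controls, growth inhibition of compound-treated cln2 rad14 yeast was recorded.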
A short description of test [5]: NCI Yeast Anticancer Drug Screen. Data for the bub3 strain (AID 167). As to conditions: S. cerevisiae bub3 mutant strain, active compounds read high. Put shortly: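 Mutant yeast screening strain plus compound; vehicle-treated cultures serve as the 0% inhibition reference.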
Test [6] can be described thus: NCI Yeast Anticancer Drug Screen. Data for the mlh1 rad18 strain (AID 175). As to conditions: S. cerevisiae mlh1 rad18 strain growth inhibition, active compounds read high. Put shortly: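 Test agents were incubated with a yeast strain of defined genotype (DNA damage repair defect). Inhibition of growth was derived by comparison with vehicle-exposed cultures.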
The mark [7] stands for this setting: at 5.0 µM (retest, dose inferred, filed as 0.5).
Where [8] appears, read: at 50.0 µM (retest, dose inferred, filed as 5.0).

Compounds without any hit were thinned out: in the full panel of roughly 79,000, 15% have a hit. A number with no mark means an inactive call. Active and inactive are the calls of the source. Cut-off read from the data, not from the text of the source: active = growth inhibition above about 70%; inactive = the rest.

With `FC(F)(F)c1ccc(-c2ccc(OCCN3CCCC3)cc2)cc1`, the growth inhibition was 30% in test [1] (setting [7]); 50% in test [1] (setting [8]); 98.6% (active) in test [1] (at 50.0 µM); 13% in test [2] (setting [7]); 50% in test [2] (setting [8]); 99.5% (active) in test [2] (at 50.0 µM). Besides, the growth inhibition in test [3] (setting [7]) is 25%; in test [3] (setting [8]), 88% (active); in test [3] (at 50.0 µM), 99.4% (active); in test [4] (setting [7]) it was 28%; in test [4] (setting [8]), 40%; in test [4] (at 50.0 µM), 99.1% (active). Further, the growth inhibition in test [5] (setting [7]) was 26%; in test [5] (setting [8]) it was 62%; in test [5] (at 50.0 µM), 99.4% (active); in test [6] (setting [7]), 29%; in test [6] (setting [8]), 68%; in test [6] (at 50.0 µM), 99.3% (active).

As for `COC(=O)C1=C(/C=C/C(C)=O)NC(C)=C(C(=O)OC(C)C)C1c1ccccc1Cl` (configuration not stated), the growth inhibition in test [1] (setting [7]) was 40%; in test [1] (setting [8]), 95% (active); in test [1] (at 50.0 µM), 49.3%; in test [2] (setting [7]), 34%; in test [2] (setting [8]) it was 97% (active); in test [2] (at 50.0 µM) it was 62.5%. The growth inhibition is 37% in test [3] (setting [7]); 96% (active) in test [3] (setting [8]); 24.5% in test [3] (at 50.0 µM); 65% in test [4] (setting [7]); 95% (active) in test [4] (setting [8]); 33.5% in test [4] (at 50.0 µM). Also, the growth inhibition in test [5] (setting [7]) is 40%; in test [5] (setting [8]), 97% (active); in test [5] (at 50.0 µM), 41.2%; in test [6] (setting [7]), 34%; in test [6] (setting [8]) it was 95% (active); in test [6] (at 50.0 µM), 51.4%.

Consider `CCc1nc(N)nc(N)c1-c1ccc(N2CCCCC2)c([N+](=O)[O-])c1`, for which the growth inhibition was 3% in test [1] (setting [7]); 8% in test [1] (setting [8]); 31.3% in test [1] (at 50.0 µM); 6% in test [2] (setting [7]); 4% in test [2] (setting [8]); 56.8% in test [2] (at 50.0 µM). For the same molecule, the growth inhibition is 1% in test [3] (setting [7]); 3% in test [3] (setting [8]); 13.3% in test [3] (at 50.0 µM); -6% in test [4] (setting [7]); 6% in test [4] (setting [8]); 72.2% (active) in test [4] (at 50.0 µM). For the same molecule, the growth inhibition in test [5] (setting [7]) is -1%; in test [5] (setting [8]), -2%; in test [5] (at 50.0 µM) it was 91.7% (active); in test [6] (setting [7]), -1%; in test [6] (setting [8]), 0%; in test [6] (at 50.0 µM) it was 51%.

Take `Cc1ccc(C2COc3cc(O)c(O)cc3C2)cc1` (configuration not stated): the growth inhibition is 29% in test [1] (setting [7]); 99% (active) in test [1] (setting [8]); 99.5% (active) in test [1] (at 50.0 µM); 33% in test [2] (setting [7]); 99% (active) in test [2] (setting [8]); 99.6% (active) in test [2] (at 50.0 µM). The growth inhibition in test [3] (setting [7]) is 32%; in test [3] (setting [8]) it was 99% (active); in test [3] (at 50.0 µM) it was 99.5% (active); in test [4] (setting [7]), 11%; in test [4] (setting [8]) it was 99% (active); in test [4] (at 50.0 µM) it was 96.2% (active). Further, the growth inhibition in test [5] (setting [7]) is 32%; in test [5] (setting [8]) it was 99% (active); in test [5] (at 50.0 µM), 99.6% (active); in test [6] (setting [7]), 51%; in test [6] (setting [8]), 99% (active); in test [6] (at 50.0 µM), 99.4% (active).

On to `CC1NC(=O)OC1(C)c1ccccc1` (configuration not stated), for which the growth inhibition in test [1] (setting [7]) is 3%; in test [1] (setting [8]), -3%; in test [1] (at 50.0 µM) it was 50.5%; in test [2] (setting [7]) it was -5%; in test [2] (setting [8]) it was -12%; in test [2] (at 50.0 µM), 9.2%. Also, the growth inhibition is 2% in test [3] (setting [7]); 2% in test [3] (setting [8]); -7.5% in test [3] (at 50.0 µM); 1% in test [4] (setting [7]); -4% in test [4] (setting [8]); -35.8% in test [4] (at 50.0 µM). Also, the growth inhibition in test [5] (setting [7]) is 10%; in test [5] (setting [8]) it was 30%; in test [5] (at 50.0 µM), 12.1%; in test [6] (setting [7]) it was 12%; in test [6] (setting [8]), 1%; in test [6] (at 50.0 µM), -20.6%.

As to `CCC[CH2][Sn]([CH2]CCC)([O]C(=O)c1ccc(C)c(N)c1)[O]C(=O)c1ccc(C)c(N)c1`, the growth inhibition is 98% (active) in test [1] (setting [7]); 98% (active) in test [1] (setting [8]); 91.7% (active) in test [1] (at 50.0 µM); 92% (active) in test [2] (setting [7]); 92% (active) in test [2] (setting [8]); 92% (active) in test [2] (at 50.0 µM). Besides, the growth inhibition in test [3] (setting [7]) was 96% (active); in test [3] (setting [8]), 96% (active); in test [3] (at 50.0 µM), 92.5% (active); in test [4] (setting [7]), 96% (active); in test [4] (setting [8]), 96% (active); in test [4] (at 50.0 µM), 91.3% (active). In addition, the growth inhibition is 90% (active) in test [5] (setting [7]); 90% (active) in test [5] (setting [8]); 89% (active) in test [5] (at 50.0 µM); 97% (active) in test [6] (setting [7]); 97% (active) in test [6] (setting [8]); 87.5% (active) in test [6] (at 50.0 µM).

On to `CCCCCCSc1nn(CCC#N)c(=O)[nH]c1=O`, for which the growth inhibition in test [1] (setting [7]) is -1%; in test [1] (setting [8]), -36%; in test [1] (at 50.0 µM) it was 96% (active); in test [2] (setting [7]), 5%; in test [2] (setting [8]) it was 36%; in test [2] (at 50.0 µM), 93.5% (active). The growth inhibition was 1% in test [3] (setting [7]); 40% in test [3] (setting [8]); 91.5% (active) in test [3] (at 50.0 µM); 13% in test [4] (setting [7]); 10% in test [4] (setting [8]); 78.5% (active) in test [4] (at 50.0 µM). Besides, the growth inhibition was 24% in test [5] (setting [7]); -6% in test [5] (setting [8]); 74.8% (active) in test [5] (at 50.0 µM); 3% in test [6] (setting [7]); 21% in test [6] (setting [8]); 96.7% (active) in test [6] (at 50.0 µM).

On to `O=C(CCl)[O][Bi]([O]C(=O)CCl)([c]1ccccc1)([c]1ccccc1)[c]1ccccc1`, for which the growth inhibition was 10% in test [1] (setting [7]); 51% in test [1] (setting [8]); 13% in test [1] (at 50.0 µM); 11% in test [2] (setting [7]); 58% in test [2] (setting [8]); 15.7% in test [2] (at 50.0 µM). The growth inhibition in test [3] (setting [7]) is 32%; in test [3] (setting [8]), 83% (active); in test [3] (at 50.0 µM), -8.4%; in test [4] (setting [7]), 26%; in test [4] (setting [8]) it was 59%; in test [4] (at 50.0 µM) it was 5.75%. The growth inhibition in test [5] (setting [7]) is 31%; in test [5] (setting [8]), 85% (active); in test [5] (at 50.0 µM), 10.2%; in test [6] (setting [7]), 17%; in test [6] (setting [8]), 71% (active); in test [6] (at 50.0 µM), 23.1%.

In the case of `Cc1ccc(C(=O)C(F)(F)F)cc1`, the growth inhibition in test [1] (setting [7]) is -162%; in test [1] (setting [8]), -138%; in test [1] (at 50.0 µM), 4.5%; in test [2] (setting [7]), -46%; in test [2] (setting [8]), -51%; in test [2] (at 50.0 µM) it was -15.9%. The growth inhibition is -63% in test [3] (setting [7]); -68% in test [3] (setting [8]); -10.5% in test [3] (at 50.0 µM); -60% in test [4] (setting [7]); -78% in test [4] (setting [8]); 32.1% in test [4] (at 50.0 µM). Further, the growth inhibition in test [5] (setting [7]) is -74%; in test [5] (setting [8]) it was -89%; in test [5] (at 50.0 µM), -24.1%; in test [6] (setting [7]), -145%; in test [6] (setting [8]), -117%; in test [6] (at 50.0 µM), 3.3%.

These data come from PubChem BioAssay (NCI).
